Test results reported in the supplement of paper PMC10670038.
Where a name gives a salt, the structure may show the parent alone. ± gives the standard deviation of the averaged measurements. Over roughly 2,000 compounds, “relative cell viability vs DMSO, compound alone” has its median near 1.1; the lowest 2% begin near 0.29. What follows is part of a selection rich in the lowest values, with near analogues and random picks from the rest.

system: TE10; assay: relative cell viability vs DMSO, compound alone (fraction); TE10 is an esophageal squamous carcinoma line; higher = less cytotoxic; settings: 2 µM; 48 h
Experimental: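 TE10 ESCC cells (1,000/well, 384-well plates) were treated with Selleck bioactive library compounds at 2 uM alone for 48 h. Viability was read by CellTiter-Glo and expressed relative to DMSO wells. Two technical replicates (A, B).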

Structure (SMILES) | relative cell viability
CC(C)C[C@H](NC(=O)[C@@H](NC(=O)c1cccc(-c2ccccc2)n1)[C@@H](C)O)B(O)O | 0.0932 ± 0.003
CC(C)C[C@H](NC(=O)CNC(=O)c1cc(Cl)ccc1Cl)B(O)O | 0.341 ± 0.023
Cc1cc2c(cc1CC(=O)c1sccc1S(=O)(=O)Nc1onc(C)c1Cl)OCO2 [Sitaxentan sodium] | 1.06 ± 0.022
CC(C)(O)CC(=O)NCCn1ccc2ncnc(Nc3ccc(Oc4cccc(C(F)(F)F)c4)c(Cl)c3)c21 | 1.17 ± 0.07
Oc1ccc(Nc2nc(-c3ccc(Cl)cc3)cs2)cc1 | 1.11 ± 0.019
COc1cc(C=O)ccc1O [Vanillin] | 1.11 ± 0.027
Cc1cc(Nc2cc(N3CCN(C)CC3)nc(/C=C/c3ccccc3)n2)n[nH]1 | 0.856 ± 0.03
Cc1cc(Nc2cc(N3CCN(C)CC3)nc(/C=C/c3ccccc3)n2)n[nH]1 [ENMD-2076 L-(+)-Tartaric acid] | 0.808 ± 0.069
Cc1cc(C)nc(NS(=O)(=O)c2ccc(N)cc2)n1 [Sulfamethazine] | 1.1 ± 0.044
COCCCC/C(=N\OCCN)c1ccc(C(F)(F)F)cc1 [Fluvoxamine maleate] | 1.21 ± 0.041
COC(=O)[C@]12CCC(C)(C)C[C@H]1[C@H]1C(=O)C=C3[C@@]4(C)C=C(C#N)C(=O)C(C)(C)[C@@H]4CC[C@@]3(C)[C@]1(C)CC2 [Bardoxolone Methyl] | 0.272 ± 0.0085
CC1(C)CC[C@]2(NC(=O)C(C)(F)F)CC[C@]3(C)[C@H](C(=O)C=C4[C@@]5(C)C=C(C#N)C(=O)C(C)(C)[C@@H]5CC[C@]43C)[C@@H]2C1 [Omaveloxolone (RTA-408)] | 0.59 ± 0.032
N#Cc1ccc(-c2csc(NN=C3CCCC3)n2)cc1 [Remodelin] | 1.121 ± 0.0093
COc1cc2ncnc(Nc3ccc(Cl)cc3F)c2cc1OC | 0.999 ± 0.16
NC(=O)Nc1cc(-c2cccc(F)c2)sc1C(=O)N[C@H]1CCCNC1 | 0.259 ± 0.021
NC(=O)Nc1sc(-c2ccc(F)cc2)cc1C(N)=O | 0.98 ± 0.072
COc1cc(C(=O)NC2CCCNC2)cc(OC)c1OC (stereo not given) [Troxipide] | 1.13 ± 0.016
C[N+](C)(C)C[C@H](O)CC(=O)[O-] [L-carnitine] | 1.04 ± 0.016
NC(=O)N1CCC(CC(=O)N2CCC([C@H]3c4ncc(Br)cc4CCc4cc(Cl)cc(Br)c43)CC2)CC1 [Lonafarnib] | 1.06 ± 0.049
CNC[C@H](O)[C@@H](O)[C@H](O)[C@H](O)CO [Meglumine] | 1.008 ± 0.0073

Structure (SMILES) | relative cell viability
COc1cc(-c2cc(-c3ccc(N4CCNCC4)cc3)cnc2C)cc(OC)c1OC | 1.16 ± 0.019
Nc1ccc(-c2ccc3ncc4ccc(=O)n(-c5cccc(C(F)(F)F)c5)c4c3c2)cn1 [Torin 2] | 0.378 ± 0.014
COc1ccc(-c2ccc3ncc4c(c3c2)n(-c2ccc(N3CCNCC3)c(C(F)(F)F)c2)c(=O)n4C)cn1 | 0.0662 ± 0.0018
COc1cc(-c2cc(-c3cccc(O)c3)cnc2N)cc(OC)c1OC | 1.21 ± 0.0055
COc1ccc(COc2cc3oc(=O)c4cc(C(C)O)ccc4c3cc2OC)cc1 (stereo not given) [Palomid 529 (P529)] | 1.14 ± 0.025
COCCOC(=O)C1=C(C)NC(C)=C(C(=O)OC/C=C/c2ccccc2)C1c1cccc([N+](=O)[O-])c1 (stereo not given) [Cilnidipine] | 1.15 ± 0.055
NCCCC[C@@H]1NC(=O)[C@@H](Cc2ccccc2)NC(=O)[C@H](CC(=O)O)NC(=O)CNC(=O)[C@H](CCCN=C(N)N)NC1=O [Cyclo (-RGDfK)] | 1.1 ± 0.024
CCCCN(Cc1ccc(C(=O)NO)cc1)C(=O)Nc1ccccc1 [Nexturastat A] | 0.716 ± 0.074
CC(C)[C@H](C(=O)Nc1ccc(C(=O)NO)cc1)c1ccccc1 | 0.221 ± 0.015
CC(=O)Nc1ccc(C(=O)Nc2ccccc2N)cc1 [CI994 (Tacedinaline)] | 1 ± 0.017
O=C(NC[C@H]1CN(c2ccc(N3CCOCC3=O)cc2)C(=O)O1)c1ccc(Cl)s1 [Rivaroxaban] | 1.04 ± 0.076
C[C@]12CCC3=C4CCC(=O)C=C4CC[C@H]3[C@@H]1CC[C@@]2(O)CC#N [Dienogest] | 1.19 ± 0.024
c1cc(-c2cnn3cc(-c4ccc(N5CCNCC5)cc4)cnc23)c2cccnc2c1 | 0.0982 ± 0.0034
CC(C)Oc1ccc(-c2cnc3c(-c4ccnc5ccccc45)cnn3c2)cc1 | 1.19 ± 0.027
COc1ccc(-c2cnc3c(-c4cccc5ncccc45)cnn3c2)cc1 | 1.171 ± 0.0012
COC(=O)c1ccc2c(c1)nc(NC(=O)c1ccccc1)n2CCCc1ccccc1 | 0.777 ± 0.0059
O=C(c1ccc(Nc2nccc(-c3cc4ccccc4s3)n2)cc1)N1CCC(N2CCCC2)CC1 [IKK-16 (IKK Inhibitor VII)] | 1.03 ± 0.02
CN1CC[C@H](c2c(O)cc(O)c3c(=O)cc(-c4ccccc4Cl)oc23)[C@H](O)C1 [Flavopiridol (Alvocidib)] | 0.228 ± 0.055
CN1CC[C@@H](c2c(O)cc(O)c3c(=O)cc(-c4ccccc4Cl)oc23)[C@@H]1CO | 0.501 ± 0.008
CN1CC[C@H](c2c(O)cc(O)c3c(=O)cc(-c4ccccc4Cl)oc23)[C@H](O)C1 [Flavopiridol HCl] | 0.293 ± 0.03
